As a reminder, the inhibition is the drop in the measured response relative to a control, in per cent.

This is an account of results in PubChem BioAssay AID652197 (Broad Institute, 2013).

Values joined by “and” are separate entries in the source; they are usually repeats but may differ in a detail not shown here. Identical values can stand only once. In all, about 340,000 compounds went through this assay and about 500 (0.15%) were called active. The sample as a whole holds a higher share of actives than the screen did. Unmarked numbers belong to inactive results.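 How the source made its calls: active means mean replicate inhibition of at least 30%, or all replicates individually reaching that 30% level; inactive means mean below 30% and not every replicate reaching it.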

The target in the assay is Endoplasmic reticulum aminopeptidase 1 (Homo sapiens) (UniProt Q9NZ08). The assay can be described thus: human ERAP1 aminopeptidase inhibitors, primary screen, biochemical, single point, plate reader (AID 652197).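 Further: 0% = neutral control wells and 100% = L-leucinethiol positive control wells.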 The conditions noted are these: recombinant ERAP1, Leu-AMC fluorescence, 60 min; at 10.7 µM; hits give high values.
Sequence of Endoplasmic reticulum aminopeptidase 1 (Homo sapiens) (Q9NZ08 whole entry, looked up): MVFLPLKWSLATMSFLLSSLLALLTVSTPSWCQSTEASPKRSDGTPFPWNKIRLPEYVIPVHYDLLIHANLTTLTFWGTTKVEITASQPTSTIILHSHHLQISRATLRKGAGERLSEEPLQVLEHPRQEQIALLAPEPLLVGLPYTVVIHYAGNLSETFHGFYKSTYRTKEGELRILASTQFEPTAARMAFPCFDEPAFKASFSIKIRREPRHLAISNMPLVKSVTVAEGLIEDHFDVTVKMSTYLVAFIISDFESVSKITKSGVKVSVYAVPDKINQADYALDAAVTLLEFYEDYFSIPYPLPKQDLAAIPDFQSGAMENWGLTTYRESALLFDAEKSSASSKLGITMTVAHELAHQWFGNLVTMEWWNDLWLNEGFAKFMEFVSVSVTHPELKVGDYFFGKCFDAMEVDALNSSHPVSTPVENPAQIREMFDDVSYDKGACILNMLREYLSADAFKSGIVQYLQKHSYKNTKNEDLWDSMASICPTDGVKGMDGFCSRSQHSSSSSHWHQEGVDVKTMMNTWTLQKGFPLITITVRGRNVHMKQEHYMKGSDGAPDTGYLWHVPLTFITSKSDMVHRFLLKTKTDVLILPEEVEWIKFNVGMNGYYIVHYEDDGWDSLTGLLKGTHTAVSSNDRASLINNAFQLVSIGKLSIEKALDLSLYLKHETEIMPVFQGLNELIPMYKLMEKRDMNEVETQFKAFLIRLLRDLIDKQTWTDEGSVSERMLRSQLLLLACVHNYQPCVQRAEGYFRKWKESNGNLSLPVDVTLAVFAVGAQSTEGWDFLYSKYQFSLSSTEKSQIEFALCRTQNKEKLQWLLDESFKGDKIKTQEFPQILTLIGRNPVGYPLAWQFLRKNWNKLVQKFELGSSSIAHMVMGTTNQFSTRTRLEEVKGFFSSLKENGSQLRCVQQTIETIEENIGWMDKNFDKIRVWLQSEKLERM
As for `CN1C(=O)c2cc(NS(=O)(=O)CC(F)(F)F)ccc2OC[C@H]2O[C@@H](CC(=O)NCc3ccc(Cl)c(Cl)c3)CC[C@@H]21`, the inhibition is -2.14%. Regarding `O=C(Nc1cccc([N+](=O)[O-])c1)Nn1cnnc1`, the inhibition is -4.32%.

For `CN(C)C(=O)C[C@@H]1C[C@H]2c3cc(NC(=O)Nc4ccccc4F)ccc3O[C@H]2[C@@H](CO)O1`, the inhibition was -1.15%.

Regarding `O=C(C[C@H]1CC[C@H]2[C@@H](COC[C@@H](O)CN2Cc2nccs2)O1)NCc1ccccc1Cl`, the inhibition was 0.949%. For `N#C[C@@H]1[C@H](c2ccccc2-c2ccccc2F)[C@@H](CO)N1C(=O)C1CCOCC1` the value was 0.396%; for `CO[C@@H]1CC[C@@H]2CCOc3c(C#N)cccc3C(=O)N(C)C[C@@H](OC)[C@@H](C)C(=O)N(C)C[C@H]1O2`, -3.74%. For `CCC(=O)N(CCc1ccccc1)Cc1cc2cc(C)ccc2[nH]c1=O` the value was -2.61%; for `COc1ccc(C(=O)NCc2nnc(SCC(=O)NC3=NCCS3)n2C)cc1`, 1.94%. For `C[C@H]1CN([C@@H](C)CO)C(=O)c2cc(NC(=O)Cn3cnnn3)ccc2O[C@H]1CN(C)S(C)(=O)=O` the value was -0.7%; for `COc1ccc(NC(=O)N(C)C[C@H]2Oc3ccc(N(C)C)cc3C(=O)N([C@@H](C)CO)C[C@H]2C)cc1`, 3.18%; for `COc1ccc(NC(=O)N2CC(=O)N3[C@H](CO)[C@@H](c4ccc(-c5ccc(C)cc5)cc4)[C@H]3C2)cc1`, 1.13%. As to `O=C(O)C[C@@H]1C[C@@H]2c3cc(NC(=O)NC4CCCC4)ccc3O[C@@H]2[C@H](CO)O1`, the inhibition is 0.604%. For `CO[C@@H]1CN(C)C(=O)c2cc(NC(=O)NC3CCCCC3)ccc2OC[C@@H](C)N(C(C)=O)C[C@H]1C` the value was 1.39%. With `CCCc1nc(-c2cc3cc(C)ccc3[nH]c2=O)no1` the figure was 55.1% (active); with `C[C@@H](NC(=O)C[C@H]1C[C@@H]2c3cc(NC(=O)C4CCC4)ccc3O[C@@H]2[C@@H](CO)O1)c1ccccc1`, -1.46%.

In the case of `CO[C@@H]1CN(C)C(=O)c2ccc(NC(=O)Nc3c(C)noc3C)cc2OC[C@@H](C)N(C(=O)Nc2cccc(Cl)c2)C[C@H]1C`, the inhibition was -0.693%.

As to `CN1CCCc2nc(-c3ccccc3)ccc21`, the inhibition is 0.84%. For `CC(C)NC(=O)N[C@H]1CC[C@@H](CC(=O)NCc2ccc(Oc3ccccc3)cc2)O[C@@H]1CO` the value was -0.517%; for `Nc1nc(NCC(=O)O)nc(N2CCCCCC2)c1[N+](=O)[O-]`, 4.98%. `COc1ccc(CN(C)C[C@H]2OCCCC[C@H](C)Oc3ccc(NS(=O)(=O)c4ccc(C)cc4)cc3C(=O)N([C@@H](C)CO)C[C@H]2C)cc1`: the inhibition was 0.631%. With `CCC(=O)N1[C@H](C(=O)NC2CCC2)[C@@H](CO)[C@@H]2Cn3c(cccc3=O)[C@@H]21` the figure was -1.13%; with `Cc1noc(C)c1C(=O)N(C)C[C@H]1OCc2ccccc2-c2c(n(C)c3ccccc23)C(=O)N([C@@H](C)CO)C[C@H]1C`, -0.288%. With `CN(C)C(=O)c1cccc(-c2ccc([C@H]3[C@H]4CN(C(=O)Cc5ccccc5)CC(=O)N4[C@H]3CO)cc2)c1` the figure was 1.83%; with `O=C(Nc1ccc(F)cc1)N[C@H]1CC[C@H](CCn2cc(C3(O)CCCC3)nn2)O[C@@H]1CO`, -1.65%. On to `Cc1noc(C)c1S(=O)(=O)N(C)C[C@H]1Oc2c(NC(=O)c3cnccn3)cccc2C(=O)N([C@H](C)CO)C[C@H]1C`, for which the inhibition was 5.55%. Turning to `CC(C)NC(=O)N1[C@H](CO)[C@H](c2ccccc2)C12CN(C(=O)Cc1cccnc1)C2`, the inhibition is 0.883%.

On to `COC(=O)C[C@@H]1CC[C@H]2[C@H](COc3ccc(NC(=O)c4ccccc4F)cc3C(=O)N2C)O1`, for which the inhibition was 0.852%. Turning to `CO[C@@H]1CC[C@@H]2CCOc3c(C#N)cccc3C(=O)N(C)C[C@H](C)C(=O)N(C)C[C@H]1O2`, the inhibition is 0.999%.

For `CO[C@@H](CN(C)S(=O)(=O)c1ccccc1)[C@H](C)CN(Cc1ccccc1Cl)[C@H](C)CO`, the inhibition is -0.894%. As to `CC(C)c1cn(CC[C@@H]2CC[C@@H](NC(=O)C3CC3)[C@H](CO)O2)nn1`, the inhibition was -4.66%. As to `COc1cccc(S(=O)(=O)N2[C@@H]3CNC[C@H]2C3c2ccc(-c3ccccc3OC)cc2)c1` (stereo not given in full), the inhibition is -1.91% and -0.285%. With `O=C(Cc1ccccc1)N1C[C@@H]2[C@H](c3ccccc31)[C@@H](CO)N2C(=O)C1CCOCC1` the figure was -0.84%; with `CN1C(=O)c2cc(NC(=O)C3CC3)ccc2OC[C@H]2O[C@H](CC(=O)O)CC[C@H]21`, -5.19%. Consider `Cc1ccccc1S(=O)(=O)N1[C@H](C#N)[C@H](c2ccccc2)[C@@H]1CO`, for which the inhibition was 1.23%. Regarding `COc1cccc2c1C(=O)c1c(O)c3c(c(O)c1C2=O)CC(O)(C(C)=NNC(=O)c1ccc(Cl)c(Cl)c1)CC3OC1CC(N)C(O)C(C)O1` (stereo not given), the inhibition was 42% (active). For `C/C=C/c1ccc(C2[C@H]3CNC[C@@H]2N3C(=O)Nc2cc(F)ccc2F)cc1` (stereo not given in full) the value was 0.659% and 1.15%; for `Cc1noc(C)c1NC(=O)N(C)C[C@@H]1OCCCC[C@H](C)Oc2ccc(NC(=O)C3CCCCC3)cc2C(=O)N([C@H](C)CO)C[C@@H]1C`, 1.95%; for `Nc1nc2c(ncn2[C@@H]2O[C@H](C(=O)N[C@H](Cc3ccccc3)C(=O)NCC3CCCCC3)[C@@H](O)[C@H]2O)c(=O)[nH]1`, 2.44%. For `O=C(O)c1[nH]c2ccccc2c1C(c1cccc(O)c1)c1c(C(=O)O)[nH]c2ccccc12` the value was 34.8% (active). `O=C(OCC(=O)c1c[nH]c2ccccc12)c1cccc(O)c1`: the inhibition was -0.958%. With `O=C(CN1C(=O)NC2(CCCCCC2)C1=O)NCc1cccs1` the figure was -3.05%; with `Cc1ccc(COC(=O)CN2C(=O)NC3(CCCC3)C2=O)cc1`, -3.32%.

`CCNC(=O)Nc1ccc2c(c1)C(=O)N(C)[C@H]1CC[C@@H](CC(=O)N[C@@H](C)c3ccccc3)O[C@H]1CO2`: the inhibition is -1.42%. Turning to `C/C=C/c1ccc2c(c1)O[C@H](CN(C)Cc1cccc(F)c1)[C@H](C)CN([C@H](C)CO)S2(=O)=O`, the inhibition was 3.38%. For `O=C(Nc1ccccc1F)N1CC(=O)N2[C@H](C1)[C@@H](c1ccc(C#CC3CC3)cc1)[C@@H]2CO` the value was -0.691%; for `O=C(Nc1cc(F)ccc1F)N[C@H]1CC[C@@H](CCn2cc(C3CCCC3)nn2)O[C@@H]1CO`, 0.545%; for `C/C=C/c1ccc([C@H]2[C@H](CO)N(C(=O)CN(C)C)C23CN(C(=O)C2CC2)C3)cc1`, -1.65%. With `O=C(OCC(=O)N1CCN(C(=O)c2ccco2)CC1)c1ccc(Cl)c(Cl)c1`, the inhibition was 0.999%.

Turning to `Cc1ccc2[nH]c(=O)c(CN(C)S(=O)(=O)c3cccc4nonc34)cc2c1`, the inhibition is 0.344%. With `COc1ccccc1S(=O)(=O)N1C[C@@H]2N[C@H](C1)C2c1ccc(-c2cccc(C)c2)cc1` (stereo not given in full) the figure was 4.06% and 6.11%; with `CCC(=O)N1CCC2(CC1)CN(S(C)(=O)=O)[C@@H](CO)c1c2c2ccc(OC)cc2n1C`, -0.517%. As to `O=C(c1ccc(F)cc1)N1CC(=O)N2[C@@H](CO)[C@@H](c3ccc(C#Cc4ccc(F)cc4)cc3)[C@@H]2C1`, the inhibition was -1.04%. In the case of `CNC(=O)C[C@@H]1CC[C@@H]2[C@H](COC[C@@H](O)CN2S(=O)(=O)c2ccccc2Cl)O1`, the inhibition was 0.052%. As for `COc1ccccc1C#Cc1ccc([C@@H]2[C@H](CO)N3CCCCN(CCC(F)(F)F)C[C@@H]23)cc1`, the inhibition was -1.03%. With `CCCC#Cc1ccc([C@H]2[C@H]3CN(C(=O)c4cccnc4)CC(=O)N3[C@H]2CO)cc1`, the inhibition was -1.39%. In the case of `CO[C@H]1CN(C)C(=O)c2ccc(NC(=O)c3ccc4c(c3)OCO4)cc2OC[C@@H](C)NC[C@@H]1C`, the inhibition is 0.503%.

On to `CO[C@@H]1CC[C@@H]2CCOc3ccc(C#N)cc3C(=O)N(C)C[C@@H](OC)[C@@H](C)C(=O)N(C)C[C@H]1O2`, for which the inhibition is -4.56%.

With `C[C@@H](NC(=O)C[C@H]1C=C[C@@H](NC(=O)CN2CCOCC2)[C@@H](CO)O1)c1ccccc1`, the inhibition is 9%. For `O=C(C[C@H]1CC[C@H]2[C@@H](COC[C@H](O)CN2S(=O)(=O)c2cccc(F)c2)O1)NC1CCC1` the value was -1.89%; for `Cc1nc(N2[C@H](CO)[C@H](c3ccccc3)[C@H]2CNCC2CCC2)sc1C`, 2.07%. Consider `Cc1nnc(Sc2nc3c(c(=O)[nH]c(=O)n3C)n2Cc2ccccc2)s1`, for which the inhibition is -0.766%.

On to `CCC(=O)N[C@H]1CC[C@@H](CC(=O)NCC2CC2)O[C@@H]1CO`, for which the inhibition was -1.77%. With `Cc1ccc(S(=O)(=O)CCC(=O)OCC(=O)NCCc2ccc(S(N)(=O)=O)cc2)cc1` the figure was -0.437%; with `Cc1cccn2c(=O)c3cc(C(=O)NCCN4CCOCC4)c(=N)n(Cc4cccnc4)c3nc12`, 54.5% (active). As to `Cc1ccc(-c2ccccc2[C@H]2[C@@H](C#N)N(c3ncc(-c4ccccc4)s3)[C@@H]2CO)cc1`, the inhibition was -2.75%.
